Measurements reported in PubChem BioAssay (Tox21).
Records with an inconclusive call do not appear. Active and inactive are the calls of the source. Calls follow the shape of the full dose curve.

molecular target: Vitamin D3 receptor (Homo sapiens) (UniProt P11473); experiment: qHTS assay to identify small molecule agonists of the vitamin D receptor (VDR) signaling pathway (AID 743222); settings: HEK293T VDR-UAS-bla, beta-lactamase FRET ratio, 16 h; series mostly up to 63.5 µM
Excerpt: National Center for Advancing Translational Sciences [NCATS]
NIH Chemical Genomics Center [NCGC]
U.S. Environmental Protection Agency [EPA]
National Institutes of Environmental Health Sciences [NIEHS]
National Toxicology Program [NTP]
U.S. Food and Drug Administration [FDA]
The vitamin D receptor (VDR), a member of nuclear hormone receptor superfamily, plays a critical role in calcium homeostasis and bone metabolism. It is also involved in cell differentiation and growth, and thrombogenicity.
Tox21 Assay Protocol Summary:
VDR-bla cells were dispensed at 2,000 cells/6 uL/well into black wall/clear-bottom 1536-well plates using a Multidrop Combi (Thermo Fisher Scientific, Waltham, MA) dispenser. After the assay plates were incubated at a 37C and 5% CO2 for 4 h, 23 nL of compounds dissolved in DMSO, positive controls or DMSO only was transferred to the assay plate by a Pintool station (Kalypsys, San Diego, CA). The plates were incubated at 37C and 5% CO2 for 16 h. After 1 uL of LiveBLAzerTM B/G FRET substrate was added using a Bioraptr Flying Reagent Dispenser (FRD) workstation (Beckman Coulter, Indianapolis, IN, USA), the plates were incubated at room temperature for 2 h, and fluorescence intensity was measured by an Envision plate reader (PerkinElmer, Shelton, CT).

Vitamin D3 receptor (Homo sapiens), sequence (P11473 whole entry, looked up): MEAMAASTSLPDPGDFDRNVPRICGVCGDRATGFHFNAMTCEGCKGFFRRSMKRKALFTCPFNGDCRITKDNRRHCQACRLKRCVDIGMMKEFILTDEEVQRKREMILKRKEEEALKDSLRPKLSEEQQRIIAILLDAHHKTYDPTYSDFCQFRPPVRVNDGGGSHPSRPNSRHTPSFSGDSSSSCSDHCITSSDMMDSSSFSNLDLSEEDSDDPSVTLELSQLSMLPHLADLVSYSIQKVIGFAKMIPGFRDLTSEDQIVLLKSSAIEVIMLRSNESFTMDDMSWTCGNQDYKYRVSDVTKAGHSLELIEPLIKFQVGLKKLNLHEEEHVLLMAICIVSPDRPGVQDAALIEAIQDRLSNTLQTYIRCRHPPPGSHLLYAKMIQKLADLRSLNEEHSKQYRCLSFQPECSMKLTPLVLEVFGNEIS

Row | Compound | outcome
1 | Brc1ccc(Br)cc1 | inactive
2 | OCCOCCO | inactive
3 | CCCCOCC1CO1 (stereo not given) | inactive
4 | Cn1c(-c2ccccc2)cc(-c2ccccc2)[n+]1C | inactive
5 | CCC1(c2ccc(N)cc2)CCC(=O)NC1=O (stereo not given) | inactive
6 | Cc1cc(Cl)ccc1N=CN(C)C | inactive
7 | C=CC(=O)OCC(CC)(COC(=O)C=C)COC(=O)C=C | inactive
8 | CN(C)c1ccccc1 | inactive
9 | N#CCCCCC#N | inactive
10 | N#CC(c1ccccc1)c1ccccc1 | inactive
11 | O=[N+]([O-])c1ccc(Nc2ccccc2)cc1 | inactive
12 | N#Cc1c(Cl)c(Cl)c(Cl)c(C#N)c1Cl | inactive
13 | CC1(C)C(C(=O)OC(C#N)c2cccc(Oc3ccccc3)c2)C1(C)C (stereo not given) | inactive
14 | CCC(=O)Nc1ccc(Cl)c(Cl)c1 | inactive
15 | CC1(C)Cc2cccc(O)c2O1 | inactive
16 | O=P(OCCCl)(OCCCl)OCCCl | inactive
17 | CCOC(=O)c1ccccc1N | inactive
18 | Cc1ccc([N+](=O)[O-])cc1 | inactive
19 | CC(C)(O)C(=O)Nc1ccc([N+](=O)[O-])c(C(F)(F)F)c1 | inactive
20 | ClCc1ccccn1 | inactive

Row | Compound | outcome
21 | CCOP(=S)(OCC)SCn1c(=O)oc2cc(Cl)ccc21 | inactive
22 | CCOP(=O)(OCC)OCC | inactive
23 | Oc1ccc(Cl)cc1Cl | inactive
24 | COC(=O)Nc1nc2ccccc2[nH]1 | inactive
25 | O=[N+]([O-])/N=C1\NCCN1Cc1ccc(Cl)nc1 | inactive
26 | CCCCCCCCCCCCCl | inactive
27 | CNC(=O)CSP(=S)(OC)OC | inactive
28 | CC(C)(C#N)N=NC(C)(C)C#N | inactive
29 | COP(=S)(OC)Oc1ccc(S(=O)(=O)N(C)C)cc1 | inactive
30 | OC(c1ccc(Cl)cc1)(c1cncnc1)c1ccccc1Cl (stereo not given) | inactive
31 | [CH3][Sn]([Cl])([Cl])[Cl] | inactive
32 | CC(C)(c1ccccc1)c1ccc(O)cc1 | inactive
33 | CC(C)(O)C#N | inactive
34 | Nc1ccc2ccccc2c1 | inactive
35 | O=C(O)CF | inactive
36 | Cc1cccc(N=Nc2ccc(N(C)C)cc2)c1 | inactive
37 | CC(C)Nc1nc(Cl)nc(NC(C)C)n1 | inactive
38 | CCNCC | inactive
39 | CCOP(=S)(OCC)SCSC(C)(C)C | inactive
40 | C=CC(Cl)CCl (stereo not given) | inactive
